# Source: PubChem
# Shown are actives, neighbours in structure and some others; about 3.6% of the full set was active somewhere.
# GCN5L2 inh: GCN5L2 (KAT2A) acetyltransferase inhibition; hit rate 0.21% among 390,000; Q92830; Potency, µM (titrated, usually from 58.9 µM), actives largely listed as inhibitors; GCN5L2 HAT assay, ThioGlo1 CoA-SH fluorescence
#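 GCN5L2 (20 nM) in 50mM HEPES pH 7.5, 0.1mM EDTA, 0.01% Tween-20 preincubated 15 min with compounds at room temperature. Reaction started with H3(1-25) 75uM, acetyl-CoA 70uM, ThioGlo1 50uM; CoA-thiol fluorescence (Ex340/Em540) read at 0 and 20 min.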
# Rango release inh: inhibitors of RanGTP-induced Rango-importin beta complex dissociation; O95149+P62826; Biochemical FRET Rango-importin beta, RanGTP-induced dissociation; Potency, µM (doses to about 46.1 µM); hit rate 0.071% among 340,000; calls by dose curve; note: nearly all actives have a fitted effect of over 45% in size
#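 FRET read at 45 min, room temperature: inhibitors block the CFP/YFP signal rise when RanGTP (0.6 uM Ran, 2 mM GTP, 0.2 uM RCC1) frees Rango (0.1 uM) from importin beta (0.25 uM). Pre-read after 5 min compound exposure flags interference.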
# PI5P4K alpha inh: inhibitors of human PI5P4K alpha | hit rate 1.2% among 330,000 | AID 652105 | max response, % | P48426 | PI5P4Kalpha enzyme, ADP-Glo luminescence, 60 min; stronger effect = lower value; active = max response of -50% or lower; inconclusive = between -30% and -50%; inactive = -30% or higher; note: value at the top dose of about 77 µM
#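 Reactions run in 0.038 M HEPES pH 7.4, 0.28 mM EGTA, 0.1% CHAPS and 5% DMSO, with PI5P4Kalpha, substrate, compound and 5 microM ATP final, one hour at room temperature. Readout is ADP-Glo luminescence.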
# Rango-impB inh: inhibitors of Rango-importin beta complex formation; hit rate 0.031% among 340,000; Q14974; Rango CFP/YFP FRET sensor + importin beta, 45 min; AID 540263; Potency, µM (top dose mostly 92.2 µM); calls by dose curve; note: nearly all actives have a fitted effect of over 15% in size
#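 FRET biosensor (snurportin 1 IBB flanked by EYFP and cerulean), 50 nM, with compound 5 min, then 0.125 microM importin beta in PBS, 1 mM DTT, 0.02% Tween-20, 0.1% BSA. CFP/YFP ratio read after 45 min at room temperature; pre-read flags interference.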
# PLK1 PBD block: inhibitors of human PLK1 polo-box domain binding; Plk1 PBD binding of FITC phosphopeptide, fluorescence polarization; Potency, µM, usual class: inhibitors; hit rate 2.8% among 360,000; AID 720504; note: series mostly up to about 57 µM; nearly all actives have a fitted effect of over 65% in size
# Target sequence (P53350 whole entry, looked up, the tested form may be a part): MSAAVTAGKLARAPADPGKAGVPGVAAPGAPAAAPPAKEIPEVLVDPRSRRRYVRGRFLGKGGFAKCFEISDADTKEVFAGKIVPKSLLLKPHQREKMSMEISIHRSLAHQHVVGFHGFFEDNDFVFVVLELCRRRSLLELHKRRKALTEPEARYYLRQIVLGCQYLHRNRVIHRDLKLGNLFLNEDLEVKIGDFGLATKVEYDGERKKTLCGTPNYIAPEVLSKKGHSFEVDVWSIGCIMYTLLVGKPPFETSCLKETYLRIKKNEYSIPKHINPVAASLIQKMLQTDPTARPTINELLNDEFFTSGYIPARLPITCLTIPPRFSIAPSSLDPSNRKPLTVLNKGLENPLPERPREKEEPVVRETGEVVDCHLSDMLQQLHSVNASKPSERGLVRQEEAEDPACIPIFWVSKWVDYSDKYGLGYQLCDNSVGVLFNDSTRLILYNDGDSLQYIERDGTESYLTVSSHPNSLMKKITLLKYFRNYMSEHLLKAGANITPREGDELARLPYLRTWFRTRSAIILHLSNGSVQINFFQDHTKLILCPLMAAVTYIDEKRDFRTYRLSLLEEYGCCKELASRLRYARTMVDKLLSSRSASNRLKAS
# VDR inh: inhibitors of human vitamin D receptor | P11473 | VDR-SRC2-3 peptide fluorescence polarization, 2 h | Potency, µM, usual class: inhibitors | hit rate 0.93% among 400,000 | AID 504847
#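 FP read-out; VDR + SRC2-3 coactivator peptide; 23 nl compound by pintool; 2 h RT incubation; reagents held at 4 deg C, protected from light.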
# TbPYK confirm: Trypanosoma brucei pyruvate kinase inhibition, cherry-pick confirmation | shares compounds with PLK1 PBD block | recombinant TbPYK, Kinase-Glo ATP luminescence | Potency, µM (top dose mostly 76.9 µM), actives largely listed as inhibitors | hit rate 67% among 890; note: nearly all actives have a fitted effect of over 70% in size
# TbPYK ADP-Glo: orthogonal confirmation of Trypanosoma brucei pyruvate kinase inhibitors. Potency, µM (series often up to 76.9 µM), hits mostly inhibitors. hit rate 62% among 890. recombinant TbPYK, ADP-Glo luminescence, 60 min. shares compounds with PLK1 PBD block; note: nearly all actives have a fitted effect of over 75% in size
# Numbers stand for hits; i = inactive; ? = inconclusive; nt = not tested or not shown. Unless noted, calls come from the whole dose curve; as a rule, active = well fitted curve in the direction sought with a large enough effect; inconclusive = small, poorly fitted or top-dose-only effect, or another doubt; inactive = no such curve, though single readings can be large; an effect the other way counts as inactive or inconclusive.
SMILES,GCN5L2 inh,Rango release inh,PI5P4K alpha inh,Rango-impB inh,PLK1 PBD block,VDR inh,TbPYK confirm,TbPYK ADP-Glo
Cc1nn(C(=O)c2ccccc2)c(C)c1Sc1ccc(Cl)cc1,i,nt,nt,nt,nt,i,nt,nt
COc1cc(/C=C2\C(=O)ON=C2c2ccccc2)cc(OC)c1OC,i,i,i,i,7.52µM,28.2µM,?,?
Cc1nnc(N2CCCC(C(=O)NCCc3ccc(Cl)cc3)C2)c2nn(-c3ccccc3)c(C)c12 (stereo not drawn),i,nt,nt,nt,nt,i,nt,nt
Nc1c(C(=O)Nc2ccc(Cl)cc2)sc2nc(N3CCOCC3)c3c(c12)CCCC3,i,?,i,?,?,i,?,?
CC1(C)Cc2c(c(N3CCOCC3)nc3sc(C(=O)N4CCCCC4)c(N)c23)CO1,i,i,i,i,?,?,0.398µM,2.51µM
COc1ccc(/C=C2/C(=O)ON=C2C)cc1Br,i,i,i,i,1.89µM,?,?,?
CN1c2ccccc2N(C)C1(C)c1ccccc1,i,?,i,?,4.23µM,?,3.16µM,5.01µM
CCc1ccccc1NC(=O)c1cccc(NC(=O)/C=C/c2ccco2)c1,i,i,i,i,i,i,nt,nt
COc1ccc(CCN2C(=O)C=CC2=O)cc1OC,nt,i,i,i,6.7µM,?,4.47µM,5.62µM
COC(=O)/C=C1\SC(=Nc2ccccc2)NC1=O,i,i,i,i,i,?,nt,nt
O=c1cc(C(F)(F)F)[nH]c(=S)n1-c1ccccc1,i,i,i,i,?,i,14.1µM,11.2µM
CCCCn1c(N)c(Sc2ccccc2[N+](=O)[O-])c(=O)[nH]c1=O,i,i,i,i,i,i,nt,nt
CCOC(=O)c1c(C)cc(O)c(C)c1O,i,nt,nt,nt,nt,i,nt,nt
Cc1ccc(S(=O)(=O)Cc2nc(-c3ccc(C(=O)NCc4ccccc4)cc3)oc2C)cc1,i,nt,nt,nt,nt,i,nt,nt
CC(=O)C1=C(C)NC(SCC(=O)c2ccc(F)cc2)=C(C#N)C1CC(C)C (stereo not drawn),i,?,-57.0,?,?,i,1.12µM,1.78µM
Nc1c(C(=O)N2CCOCC2)sc2nc(N3CCOCC3)c3c(c12)CCCC3,i,i,i,i,26.7µM,70.8µM,7.94µM,14.1µM
Cc1ccc2sc(NNC(=O)C3COc4ccccc4O3)nc2c1C (stereo not drawn),i,i,i,i,i,i,?,?
COc1ccc(-c2onc(C)c2C)cc1S(=O)(=O)N1c2ccccc2CC1C (stereo not drawn),i,nt,nt,nt,nt,i,nt,nt
O=C(Nc1cnn(Cc2ccc(Cl)cc2)c1)c1cccs1,i,i,?,i,6.7µM,?,i,i
O=c1c2oc3ccccc3c2n(Cc2ccc(Cl)cc2)c(=O)n1Cc1ccco1,i,nt,nt,nt,nt,i,nt,nt
CC(=O)C1=C(C)NC(SCC(N)=O)=C(C#N)C1C (stereo not drawn),i,i,?,i,21.2µM,?,?,?
S=C(c1ccc(-c2ccc(Cl)cc2Cl)o1)N1CCCC1,i,i,i,i,?,?,?,?
CCn1ccc2cc(S(=O)(=O)N3CCCN(C(=O)NCC(=O)OC)CC3)ccc21,i,nt,nt,nt,nt,i,nt,nt
COc1ccc(OC)c(C2CC(=O)N3CN(c4ccccc4F)CSC3=C2C#N)c1 (stereo not drawn),8.91µM,i,-93.5,i,?,35.5µM,5.01µM,10µM
N#CC1=C2SCN(Cc3ccccc3)CN2C(=O)CC1c1ccccc1F (stereo not drawn),i,i,-76.7,i,16.8µM,50.1µM,1.78µM,1.58µM
SMILES,GCN5L2 inh,Rango release inh,PI5P4K alpha inh,Rango-impB inh,PLK1 PBD block,VDR inh,TbPYK confirm,TbPYK ADP-Glo
CCN(CC)c1ccc(C(=C2C=CC(=[N+](CC)CC)C=C2)c2ccc(N(CC)CC)cc2)cc1,nt,i,-72.9,i,29.9µM,?,22.4µM,i
O=S(=O)(Nc1cc(Sc2cccc3cccnc23)c(O)c2ccccc12)c1ccc(F)cc1,i,?,i,?,1.5µM,22.4µM,1.41µM,2.24µM
Cc1ccc(-n2c(=O)c3c(c4cc(C)ccc4n3C)n(CC(=O)Nc3cc(C)cc(C)c3)c2=O)cc1,i,nt,nt,nt,nt,i,nt,nt
CCOC(=O)c1ccc(Nc2c(-c3ccc(N(C)C)cc3)nc3nc[nH]n23)cc1,i,nt,nt,nt,nt,i,nt,nt
CCOC(=O)c1cnc2ccc(OCC)cc2c1NCc1ccccc1,i,i,i,i,i,i,nt,nt
COc1ccccc1N(C(C)=O)C1=C(Cl)C(=O)c2ccccc2C1=O,nt,nt,-89.2,nt,2.99µM,nt,i,0.794µM
CCC(C)NC(=O)C1CCN(C(=O)c2cc3sccc3n2Cc2ccc(Cl)cc2)CC1 (stereo not drawn),i,nt,nt,nt,nt,i,nt,nt
CC(=O)C1=C(C)NC(SCC(N)=O)=C(C#N)C1CC(C)C (stereo not drawn),i,i,?,i,i,79.4µM,7.08µM,8.91µM
CC(=O)Nc1c(O)cc(Br)c2nonc12,nt,nt,nt,nt,nt,i,nt,nt
C[C@@H]1CCCCO[C@H](CN(C)C(=O)Nc2cccc3ccccc23)[C@@H](C)CN([C@H](C)CO)C(=O)c2cc(N(C)C)ccc2O1,nt,nt,i,nt,i,nt,3.55µM,7.08µM
COc1ccc(C2C(C(=O)Nc3cccnc3)=C(C)Nc3nc(SCc4ccccc4)nn32)cc1 (stereo not drawn),i,nt,nt,nt,nt,i,nt,nt
COc1ccccc1N1CSC2=C(C#N)C(c3ccc(SC)cc3)CC(=O)N2C1 (stereo not drawn),?,?,-83.3,?,18.9µM,22.4µM,2.51µM,2.24µM
Cc1nn(C)c(Sc2ccccc2N)c1[N+](=O)[O-],i,i,i,i,13.4µM,?,12.6µM,12.6µM
Cc1ccc(-c2nnn(CC(=O)NCC3CC3)n2)o1,i,i,i,i,i,i,nt,nt
COc1ccc(C2CC(=O)N(Cc3cccc(C)c3)c3c2c(C)nn3-c2nc(C)cc(C)n2)c(OC)c1 (stereo not drawn),i,nt,nt,nt,nt,i,nt,nt
COc1ccc(N(CC(=O)NCCSC(C)(C)C)S(C)(=O)=O)c(OC)c1,i,i,nt,i,i,i,17.8µM,?
CCCN(Cc1cccs1)C(=O)Nc1cc(C)ccc1OC,i,nt,nt,nt,nt,i,nt,nt
CCCOCc1cc(CN2CCN(c3cccc(Cl)c3)CC2)c(O)c2ncccc12,i,nt,nt,nt,nt,i,nt,nt
CCCOC(=O)c1c(N)sc2c1CCC2,i,i,i,?,i,i,nt,nt
CCCCCCC(=O)N(O)C1CC(=O)N(c2ccc(F)cc2)C1=O (stereo not drawn),i,i,i,i,26.7µM,39.8µM,?,?
CC(C)c1ccc(Nc2c(-c3ccc(N(C)C)cc3)nc3cnccn23)cc1,i,nt,nt,nt,nt,i,nt,nt
CCCOc1ccc(CNC(=O)c2cc3ccccn3n2)cc1,i,nt,nt,nt,nt,i,nt,nt
CC(C)Oc1cccc(C(=O)C2CCCN(C(=O)CCc3cnn(C)c3)C2)c1 (stereo not drawn),i,i,i,i,i,i,nt,nt
